Compound activity (PubChem)
Sampled rows, rich in hits. Any-hit rate of the full collection: about 2.4%.
POLB inh: inhibitors of human DNA polymerase beta; 340,000 tested, 1.3% active; P06746; Potency, µM (top dose mostly 114 µM), usual class: inhibitors; Pol beta primer extension/strand displacement, fluorescence kinetic
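10 nM enzyme + cpd, 15 min RT; start with substrate 50 nM final; read 0 min and after 10 min RT. Corrected, normalized data; 4-parameter Hill curve fit.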
Pol kappa inh: DNA polymerase kappa (human) inhibition. Q9UBT6. purified Pol kappa, fluorescent DNA synthesis assay, 10 min. Potency, µM (series often up to 107 µM), usual class: inhibitors. 400,000 tested, 0.53% active. AID 588579
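10 nM Pol kappa preincubated 15 min at room temperature with compounds, then reaction started with substrate at 50 nM final. Fluorescence read kinetically at 0 and 10 min; buffer-only wells served as negative control.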
POLH inh: DNA polymerase eta (human) inhibition | 390,000 tested, 1.2% active | recombinant Pol eta, fluorescent DNA replication assay | AID 588591 | Potency, µM (series often up to 114 µM), usual class: inhibitors | Q9Y253
Target sequence (Q9Y253 whole entry, looked up): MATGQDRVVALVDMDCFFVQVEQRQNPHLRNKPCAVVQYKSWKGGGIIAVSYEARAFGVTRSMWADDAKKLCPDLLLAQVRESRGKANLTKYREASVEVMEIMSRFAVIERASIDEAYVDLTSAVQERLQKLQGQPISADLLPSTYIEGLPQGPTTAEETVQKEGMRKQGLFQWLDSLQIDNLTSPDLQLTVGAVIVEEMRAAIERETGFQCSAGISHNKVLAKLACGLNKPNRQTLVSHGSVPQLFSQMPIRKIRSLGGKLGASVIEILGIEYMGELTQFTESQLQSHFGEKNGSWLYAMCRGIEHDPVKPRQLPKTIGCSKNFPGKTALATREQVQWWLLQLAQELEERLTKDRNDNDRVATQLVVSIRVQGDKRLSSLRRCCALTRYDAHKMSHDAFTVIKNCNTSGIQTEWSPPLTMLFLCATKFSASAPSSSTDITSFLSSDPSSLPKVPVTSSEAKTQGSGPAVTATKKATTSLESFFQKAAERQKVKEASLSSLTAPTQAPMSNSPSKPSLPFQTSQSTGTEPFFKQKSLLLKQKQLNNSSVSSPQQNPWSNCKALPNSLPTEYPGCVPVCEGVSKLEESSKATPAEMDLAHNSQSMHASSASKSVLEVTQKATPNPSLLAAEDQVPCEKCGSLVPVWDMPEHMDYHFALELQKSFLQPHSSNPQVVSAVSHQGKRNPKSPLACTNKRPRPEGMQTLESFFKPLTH
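Pol eta (10 nM) was preincubated with compounds for 15 min at room temperature, after which fluorescent replication substrate (50 nM final) was added to start the reaction. Fluorescence was read kinetically at 0 and 10 min.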
Pol iota inh: inhibitors of human DNA polymerase iota; Pol iota fluorescent replication assay, 10 min; 390,000 tested, 1% active; Potency, µM (highest dose often 115 µM), hits mostly inhibitors; Q9UNA4
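Fluorescent replication assay read twice, at 0 min and 10 min after adding 50 nM (final) substrate. Enzyme (10 nM) and compounds were first incubated 15 min at room temperature; enzyme-free buffer wells were negative controls.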
FEN1 inh-1: blocks human flap endonuclease 1; AID 588795; Potency, µM (doses to about 114 µM), most hits filed as inhibitors; 390,000 tested, 0.35% active; P39748; Recombinant FEN1 flap cleavage, fluorescence, 15 min; note: nearly all actives have a fitted effect of over 65% in size
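Potency values derive from four-parameter Hill fits of normalized qHTS data. The reaction used 10 nM FEN1 preincubated 15 min at room temperature with compound, then 50 nM DNA substrate, read at 0 and 15 min.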
WRN helicase inh: blocks human WRN helicase; Q14191; WRN helicase unwinding, fluorescent forked duplex, kinetic; Potency, µM (series often up to 114 µM), hits mostly inhibitors; 360,000 tested, 0.46% active; AID 651768; note: nearly all actives have a fitted effect of over 55% in size
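Kinetic red-fluorescence monitoring (525/598 nm) tracks WRN helicase activity after 100 nM fluorophore-quencher forked duplex and 2 mM ATP are added to 20 nM enzyme pretreated 15 min at room temperature with compound.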
FEN1 inh-2: FEN1 inhibition, cherry-pick retest | shares compounds with FEN1 inh-1 | FEN1 flap cleavage, TAMRA/BHQ2 fluorogenic DNA substrate | 880 tested, 79% active | Potency, µM, usual class: inhibitors; note: nearly all actives have a fitted effect of over 60% in size
Large screens that a line does not name were inactive (follow-up assays come after a bar, where shown). Calls come from the whole dose curve; as a rule, active = well fitted curve in the direction sought with a large enough effect; inconclusive = small, poorly fitted or top-dose-only effect, or another doubt; inactive = no such curve, though single readings can be large; an effect the other way counts as inactive or inconclusive.

CN(C)c1ccc(/C=C/c2ccnc3ccc(O)cc23)cc1	Pol iota inh inconclusive, FEN1 inh-1 inconclusive (no result: POLB inh, POLH inh, WRN helicase inh)
CCN(CC)CCNC(=O)c1cc2c(=O)n(C)c3ccccc3c2s1	FEN1 inh-1 50.1µM | FEN1 inh-2 47.8
Cc1ccc(S(=O)(=O)ON2C(=O)c3cccc4cccc(c34)C2=O)cc1	FEN1 inh-1 17.8µM | FEN1 inh-2 37.9
c1nc(NCCCN2CCCCC2)c2cc(-c3ccc4c(c3)OCO4)ccc2n1	none (no result: POLB inh, Pol kappa inh, POLH inh, Pol iota inh, FEN1 inh-1, WRN helicase inh) | FEN1 inh-2 33.8
N#CCCn1c(=O)c(-c2cccs2)nc2cnc(N3CCNCC3)nc21	none (no result: POLB inh, POLH inh, Pol iota inh, FEN1 inh-1, WRN helicase inh)
Cc1ccccc1/C=N/Nc1nc2ccccc2c(=O)n1O	POLH inh inconclusive, FEN1 inh-1 39.8µM | FEN1 inh-2 42.6
CN(C)CCCN1C(=O)c2cccc3c([N+](=O)[O-])ccc(c23)C1=O	POLB inh inconclusive, Pol iota inh inconclusive, FEN1 inh-1 50.1µM | FEN1 inh-2 33.8
CC(=O)Nc1ccc(NC(=O)COC(=O)c2ccc([N+](=O)[O-])o2)cc1	POLH inh inconclusive, Pol iota inh inconclusive, FEN1 inh-1 20µM (no result: POLB inh) | FEN1 inh-2 15
Cc1ccc(S(=O)(=O)N2CCN(C(=O)Cc3ccc(S(=O)(=O)N4CCOCC4)s3)CC2)cc1	none
O=C1CC(c2ccc(O)cc2)Oc2cc(O)ccc21 (centres undefined)	none (no result: POLB inh)
CCN(C(=O)COC(=O)Cc1coc2cc(C)ccc12)c1c(N)n(Cc2ccccc2)c(=O)[nH]c1=O	Pol iota inh inconclusive (no result: POLB inh)
C=C[C@@]1(C)C[C@H](OC(=O)CSC(C)(C)CNC(=O)[C@@H](N)C(C)C)[C@@]2(C)C(C)CC[C@@]3(CCC(=O)[C@@H]32)[C@H](C)[C@H]1O (some centres undefined)	none (no result: POLB inh, POLH inh, WRN helicase inh)
CC(C)n1c(SCC(=O)Nc2nncs2)nnc1C1CC1	none
O=C(COC(=O)c1ccc([N+](=O)[O-])o1)NCCCc1ccccc1	POLH inh 89µM, Pol iota inh inconclusive, FEN1 inh-1 inconclusive (no result: POLB inh) | FEN1 inh-2 19
O=C1c2cccc3cccc(c23)C(=O)N1OS(=O)(=O)c1ccc(Br)cc1	FEN1 inh-1 inconclusive | FEN1 inh-2 10.7
O=C(NCC(c1cccnc1)N1CCc2ccccc2C1)C(=O)Nc1cccc(Cl)c1 (centres undefined)	none (no result: WRN helicase inh)
COc1ccc2[nH]cc(CCNc3ncnc4ccc(-c5ccccc5C#N)cc34)c2c1	none (no result: POLB inh, POLH inh, Pol iota inh, FEN1 inh-1, WRN helicase inh)
c1ccc(-c2nc(-n3ccnc3)nc(-n3ccnc3)n2)cc1	POLH inh inconclusive, FEN1 inh-1 inconclusive | FEN1 inh-2 42.6
CC(C)(C)c1ccc(N2C[C@@H](COc3ccc(C(=O)O)cc3)CC2=O)cc1	none (no result: POLB inh, POLH inh, Pol iota inh, FEN1 inh-1, WRN helicase inh)
Oc1ccc(/C=N/NC(=S)Nc2cccnc2)c(O)c1	none
CN1CCc2c(sc(/N=C/c3c[nH]c4ccccc34)c2C(N)=O)C1	FEN1 inh-1 inconclusive | FEN1 inh-2 75.7
COc1cc2ccc(=O)oc2cc1O	none (no result: POLB inh)
CN(C)CCc1cc2c(c3c1ccc1ccccc13)OCO2	POLB inh 20µM, Pol kappa inh inconclusive, Pol iota inh inconclusive, FEN1 inh-1 inconclusive | FEN1 inh-2 21.3
CCCn1c(C)nc2c(c1=O)c1nc3ccccc3nc1n2CCC1=CCCCC1	none
CC(C)(C)n1ncc2c(=O)n(Cc3ccc(Cl)cc3F)cnc21	none (no result: POLB inh, POLH inh, WRN helicase inh)
Nc1nccnc1C(=O)OCC(=O)Nc1ccc2[nH]c(=O)[nH]c2c1	Pol kappa inh inconclusive, POLH inh 22.4µM, Pol iota inh 20µM, FEN1 inh-1 inconclusive, WRN helicase inh inconclusive (no result: POLB inh) | FEN1 inh-2 inconclusive
Cc1ccccc1NC(=O)CSc1nc2ccccc2c2nc(CCn3c(C)nc4ccccc43)nn12	none (no result: WRN helicase inh)
Cc1ccc(-n2nc3c(N4CCC(C(=O)NCCc5ccco5)CC4)nnc(C)c3c2C)cc1	Pol iota inh inconclusive
C/C(=N/NC(=O)c1ccco1)c1cccc(NC(=O)c2ccc(C)s2)c1	Pol kappa inh 89.1µM | FEN1 inh-2 inconclusive
Cc1ccccc1Nc1nc(N)nc(COC(=O)c2ccc([N+](=O)[O-])o2)n1	POLH inh 89µM, Pol iota inh inconclusive, FEN1 inh-1 inconclusive (no result: POLB inh) | FEN1 inh-2 21
NC1=NC(=O)/C(=C/c2cn(CCC(=O)O)nc2-c2ccc(F)cc2)S1	POLH inh inconclusive
O=c1cc(-c2ccccc2O)oc2cc(O)cc(O)c12	none (no result: POLB inh, POLH inh, Pol iota inh, FEN1 inh-1, WRN helicase inh)
O=C(COC(=O)c1ccc([N+](=O)[O-])o1)NCc1ccc(F)cc1	POLH inh 89µM, Pol iota inh inconclusive, FEN1 inh-1 inconclusive (no result: POLB inh) | FEN1 inh-2 13
